The values that follow come from PubChem BioAssay (Tox21).

The nature of assay [1]: qHTS assay to identify small molecule antagonists of the thyroid receptor (TR) signaling pathway (AID 743065). Note: series mostly up to about 70 µM; nearly all actives have a fitted effect of over 55% in size. In a few lines: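 GH3.TRE-Luc rat pituitary cells carrying two TR response elements driving luciferase were plated for 4 h, given compound plus 1 nM T3 (final), and incubated 23.5 h at 37 C. ONE-Glo luminescence measured reporter inhibition; CellTiter-Fluor fluorescence tracked cytotoxicity.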
(Quantitative high-throughput screening tests each substance at several concentrations.)

Assay [2] deals with thyroid hormone receptor (rat, GH3 cells). Nature of the assay: qHTS assay to identify small molecule agonists of the thyroid receptor (TR) signaling pathway (AID 743066; calls by dose curve).
Assay [3] concerns the target Estrogen receptor (Homo sapiens) (UniProt P03372). The experiment in a line: qHTS assay to identify small molecule antagonists of the estrogen receptor alpha (ER-alpha) signaling pathway (AID 743069; active = well fitted curve in the direction sought with a large enough effect in the signal ratio in the repeat runs, not every such curve was filed as active; the % refers to the signal ratio). In a few lines: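 Estradiol-stimulated ER-alpha-UAS-bla HEK293 cells, 18 hr compound exposure at 37C. LiveBLAzer B/G substrate, 2 hr RT, fluorescence read.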
The nature of assay [4]: qHTS assay to identify small molecule antagonists of the estrogen receptor alpha (ER-alpha) signaling pathway - cell viability counter screen (AID 743074; calls by dose curve;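 note: HEK293 cells carrying ER-alpha-UAS-bla reporter stimulated with 17beta-estradiol; nearly all actives have a fitted effect of over 45% in size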).
In assay [5] the target is Estrogen receptor (Homo sapiens) (UniProt P03372). The experiment in a line: qHTS assay to identify small molecule agonists of the estrogen receptor alpha (ER-alpha) signaling pathway (AID 743075; calls by dose curve;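 note: HEK293 GripTite cells with ER-alpha and UAS-driven beta-lactamase reporter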).
Sequence of Estrogen receptor (Homo sapiens) (P03372 whole entry, looked up): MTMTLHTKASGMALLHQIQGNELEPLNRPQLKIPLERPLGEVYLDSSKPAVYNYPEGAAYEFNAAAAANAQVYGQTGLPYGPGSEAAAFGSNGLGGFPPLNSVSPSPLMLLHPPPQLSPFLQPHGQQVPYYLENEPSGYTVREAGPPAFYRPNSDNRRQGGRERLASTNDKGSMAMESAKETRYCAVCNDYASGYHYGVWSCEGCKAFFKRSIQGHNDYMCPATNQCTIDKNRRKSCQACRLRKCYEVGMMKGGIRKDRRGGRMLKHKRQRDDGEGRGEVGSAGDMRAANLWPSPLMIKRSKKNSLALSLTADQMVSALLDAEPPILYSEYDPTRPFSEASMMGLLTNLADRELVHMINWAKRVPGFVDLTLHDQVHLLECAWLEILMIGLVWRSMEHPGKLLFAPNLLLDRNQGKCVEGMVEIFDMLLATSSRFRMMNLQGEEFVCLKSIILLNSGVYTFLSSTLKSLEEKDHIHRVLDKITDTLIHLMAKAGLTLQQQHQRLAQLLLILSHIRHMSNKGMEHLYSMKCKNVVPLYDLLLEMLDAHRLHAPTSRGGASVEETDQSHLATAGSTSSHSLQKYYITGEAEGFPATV
For assay [6] the target is unchanged. The experiment in a line: qHTS assay to identify small molecule agonists of the estrogen receptor alpha (ER-alpha) signaling pathway using the BG1 cell line (AID 743079). Note: nearly all actives have a fitted effect of over 20% in size. Note: potency is the fitted concentration of half-maximal effect.
A short description of assay [7]: qHTS assay to identify small molecule antagonists of the estrogen receptor alpha (ER-alpha) signaling pathway using the BG1 cell line (AID 743080; calls by dose curve;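 note: BG1 cells stimulated with 17beta-estradiol alongside compound; series mostly up to about 70 µM; nearly all actives have a fitted effect of over 25% in size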). An outline of the steps:
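After 5 days in phenol-red-free 10% charcoal-stripped FBS medium, BG1-Luc-4E2 cells were seeded, left 24 h at 37 C, co-treated with compounds and 17beta-estradiol for 21.5 h, then assayed for viability and luciferase.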

Assay [8] is described as follows: qHTS assay to identify small molecule antagonists of the estrogen receptor alpha (ER-alpha) signaling pathway using the BG1 cell line - cell viability counter screen (AID 743081).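 Note: compound given together with 17beta-estradiol as the ER stimulus; series mostly up to about 70 µM; nearly all actives have a fitted effect of over 45% in size.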
Another assay has as its target Aromatase (Homo sapiens) (UniProt P11511). The experiment in a line: qHTS assay to identify aromatase inhibitors (AID 743083). Note: series mostly up to about 70 µM; nearly all actives have a fitted effect of over 55% in size.
The nature of assay [9]: qHTS assay to identify aromatase inhibitors - cell viability counter screen (AID 743084).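 Note: cells stimulated with testosterone during compound exposure; nearly all actives have a fitted effect of over 55% in size.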
A short description of assay [10]: qHTS assay to identify small molecule that activate the aryl hydrocarbon receptor (AhR) signaling pathway - cell viability counter screen (AID 743086).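 Note: HepG2 liver cells carrying the AhR DRE luciferase reporter; series mostly up to about 70 µM; nearly all actives have a fitted effect of over 45% in size.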 In a few lines: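 HepG2-AhR-luc (HG2L7.5c1) cells, 4000/well, were preincubated 5 h at 37C, exposed to compound in qHTS format for 24 hr at 37C, then given CellTiter-Fluor for 30 min; viability was read as fluorescence in the reporter wells.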

In assay [11] the target is Peroxisome proliferator-activated receptor gamma (Homo sapiens) (UniProt P37231). Nature of the assay: qHTS assay to identify small molecule agonists of the peroxisome proliferator-activated receptor gamma (PPARg) signaling pathway (AID 743094; active = well fitted activation curve with a large enough effect in the signal ratio in the repeat runs, not every such curve was filed as active; the % refers to the signal ratio). In a few lines:
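Quantitative HTS agonist mode: stable HEK293H line with UAS-beta-lactamase reporter under PPARg control, 17 h compound exposure at 37C, fluorescence after 1 h FRET substrate loading at room temperature.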

The nature of assay [12]: qHTS assay to identify small molecule antagonists of the peroxisome proliferator-activated receptor gamma (PPARg) signaling pathway - cell viability counter screen (AID 743194). Note: nearly all actives have a fitted effect of over 55% in size. In a few lines: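 PPARg-UAS-bla HEK293H cells were plated, rested 5 h at 37 C, then treated with compounds plus rosiglitazone (50 nM final) for 17 h at 37 C; viability was then read by CellTiter-Glo luminescence after 30 min at room temperature.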

A short description of assay [13]: qHTS assay for small molecule agonists of the antioxidant response element (ARE) signaling pathway - cell viability counter screen (AID 743203; calls by dose curve; note: nearly all actives have a fitted effect of over 55% in size). An outline of the steps: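 Seeded at 2,000 cells/well, ARE-bla HepG2 cells were incubated 5 hrs before compound addition. After 16 hrs of treatment at 37C with 5% CO2, CellTiter-Glo reagent was added and luminescence read 30 min later.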

Assay [14] is described as follows: qHTS assay for small molecule activators of the heat shock response signaling pathway - cell viability counter screen (AID 743209). Note: nearly all actives have a fitted effect of over 50% in size. An outline of the steps: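 First, HSE-bla HeLa cells were seeded at 1500 cells/well and kept overnight at 37 C. Next, compounds were pinned in and incubated 5 h. After the FRET substrate step, CellTiter-Glo was added and luminescence read 30 min later.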

Assay [15] in a line: qHTS assay to identify small molecule agonists of the peroxisome proliferator-activated receptor delta (PPARd) signaling pathway - cell viability counter screen (AID 743211). Note: nearly all actives have a fitted effect of over 55% in size. In a few lines: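 Luminescent ATP viability assay (CellTiter-Glo, 30 min RT) in UAS-bla HEK293H cells carrying the PPAR delta reporter construct, 3000 cells/well, after a 17 h compound treatment at 37 C.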

Assay [16] is described as follows: qHTS assay for small molecule agonists of the antioxidant response element (ARE) signaling pathway (AID 743202; active = well fitted activation curve with a large enough effect in the signal ratio in the repeat runs, not every such curve was filed as active; the % refers to the signal ratio; note: potency is the fitted concentration of half-maximal effect). In a few lines: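 Compounds delivered in DMSO to ARE-bla HepG2 cells (2,000 cells/well, pre-incubated 5 h) and left 16 h at 37 C. LiveBLAzer B/G FRET substrate then added for 2 h at RT before fluorescence reading.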
Assay [17] in a line: qHTS assay for small molecule activators of the heat shock response signaling pathway (AID 743210; active = well fitted activation curve with a large enough effect in the signal ratio in the repeat runs, with a control signal flat, not every such curve was filed as active; the % refers to the signal ratio;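 note: HeLa cells with beta-lactamase reporter driven by heat shock elements; series mostly up to about 63 µM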). In a few lines: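 Reporter gene assay: HeLa cells stably bearing an HSE-bla construct, compound treatment 5 h at 37 C, LiveBLAzer substrate 2.5 h at RT, fluorescence intensity.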
Assay [18] addresses Peroxisome proliferator-activated receptor gamma (Homo sapiens) (UniProt P37231). The experiment in a line: qHTS assay to identify small molecule antagonists of the peroxisome proliferator-activated receptor gamma (PPARg) signaling pathway (AID 743191; calls by dose curve; note: series mostly up to about 63 µM; nearly all actives have a fitted effect of over 30% in size). In a few lines: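 GeneBLAzer PPARg UAS-bla HEK293H cells carrying a UAS-driven beta-lactamase reporter were plated at 3000 cells/well, preincubated 5 h at 37C, then given compound for 17 h at 37C; LiveBLAzer B/G FRET substrate was read after 1 h at room temperature.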

The target in assay [19] is Aryl hydrocarbon receptor (Homo sapiens) (UniProt P35869). Nature of the assay: qHTS assay to identify small molecule that activate the aryl hydrocarbon receptor (AhR) signaling pathway (AID 743085).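 Note: HG2L7.5c1 human HepG2 liver cells with stably integrated DRE-driven firefly reporter; series mostly up to about 70 µM; nearly all actives have a fitted effect of over 15% in size.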 In a few lines: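 24 h compound exposure, 37C, HepG2-derived HG2L7.5c1 cells with DRE-responsive luciferase. Readouts: fluorescence viability, then luminescence at room temperature after 30 min.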
Sequence of Aryl hydrocarbon receptor (Homo sapiens) (P35869 whole entry, looked up): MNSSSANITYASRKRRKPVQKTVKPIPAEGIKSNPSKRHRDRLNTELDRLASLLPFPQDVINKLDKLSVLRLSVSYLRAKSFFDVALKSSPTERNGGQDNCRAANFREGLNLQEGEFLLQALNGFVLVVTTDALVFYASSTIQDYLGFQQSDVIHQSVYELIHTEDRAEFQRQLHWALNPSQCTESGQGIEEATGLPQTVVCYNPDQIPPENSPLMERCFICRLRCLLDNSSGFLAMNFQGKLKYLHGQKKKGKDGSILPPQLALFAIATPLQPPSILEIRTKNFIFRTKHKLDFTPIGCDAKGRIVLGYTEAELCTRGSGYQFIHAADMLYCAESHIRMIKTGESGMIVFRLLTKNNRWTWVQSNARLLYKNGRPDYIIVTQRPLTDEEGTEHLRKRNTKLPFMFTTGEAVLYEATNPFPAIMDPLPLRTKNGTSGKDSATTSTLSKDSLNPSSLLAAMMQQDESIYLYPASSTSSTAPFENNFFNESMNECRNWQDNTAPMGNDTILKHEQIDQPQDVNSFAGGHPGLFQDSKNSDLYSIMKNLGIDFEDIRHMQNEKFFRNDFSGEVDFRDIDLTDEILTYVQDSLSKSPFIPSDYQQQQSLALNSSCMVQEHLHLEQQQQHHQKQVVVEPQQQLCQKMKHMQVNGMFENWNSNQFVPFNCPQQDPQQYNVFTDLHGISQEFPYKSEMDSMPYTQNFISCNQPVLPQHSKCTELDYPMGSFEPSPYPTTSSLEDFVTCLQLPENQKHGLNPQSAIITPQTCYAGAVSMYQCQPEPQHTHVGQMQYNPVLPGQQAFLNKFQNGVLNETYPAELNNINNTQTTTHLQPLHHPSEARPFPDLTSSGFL

Structures are written as SMILES. Records with an inconclusive call do not appear. Active and inactive are the calls of the source. Unless noted, calls come from the whole dose curve; as a rule, active = well fitted curve in the direction sought with a large enough effect in the repeat runs; inconclusive = weak or mixed curves; inactive = no such curve, though single readings can be large; an effect the other way counts as inactive or inconclusive.

Sequence of Aromatase (Homo sapiens) (P11511 whole entry, looked up): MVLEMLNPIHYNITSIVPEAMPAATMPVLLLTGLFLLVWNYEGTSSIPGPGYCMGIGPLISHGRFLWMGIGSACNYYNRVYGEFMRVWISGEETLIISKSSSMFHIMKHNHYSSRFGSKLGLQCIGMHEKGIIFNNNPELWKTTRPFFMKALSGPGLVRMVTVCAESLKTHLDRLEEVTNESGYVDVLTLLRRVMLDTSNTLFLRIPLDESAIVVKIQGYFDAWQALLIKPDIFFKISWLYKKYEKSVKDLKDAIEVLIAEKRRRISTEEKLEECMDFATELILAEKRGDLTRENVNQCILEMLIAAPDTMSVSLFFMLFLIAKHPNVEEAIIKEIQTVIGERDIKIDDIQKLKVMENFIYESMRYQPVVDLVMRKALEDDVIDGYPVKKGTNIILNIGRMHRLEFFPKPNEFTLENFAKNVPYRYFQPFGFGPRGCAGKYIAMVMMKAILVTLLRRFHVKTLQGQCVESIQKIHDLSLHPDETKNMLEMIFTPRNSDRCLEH
Sequence of Peroxisome proliferator-activated receptor gamma (Homo sapiens) (P37231 whole entry, looked up): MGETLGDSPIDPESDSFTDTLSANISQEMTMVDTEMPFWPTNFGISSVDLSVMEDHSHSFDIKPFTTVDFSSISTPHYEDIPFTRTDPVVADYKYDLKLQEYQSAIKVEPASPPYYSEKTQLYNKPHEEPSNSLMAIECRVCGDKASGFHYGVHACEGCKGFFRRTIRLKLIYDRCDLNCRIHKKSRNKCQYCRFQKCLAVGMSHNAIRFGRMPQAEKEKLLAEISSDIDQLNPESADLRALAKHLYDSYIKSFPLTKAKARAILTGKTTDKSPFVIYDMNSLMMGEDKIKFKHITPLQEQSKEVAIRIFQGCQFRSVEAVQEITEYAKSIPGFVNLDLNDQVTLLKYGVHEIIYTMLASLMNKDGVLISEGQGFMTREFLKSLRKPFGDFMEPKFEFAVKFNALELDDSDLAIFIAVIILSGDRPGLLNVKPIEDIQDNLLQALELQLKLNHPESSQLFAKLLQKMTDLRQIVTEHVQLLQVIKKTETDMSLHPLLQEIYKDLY

For `Cc1ccsc1C(=CCCN1CCC[C@@H](C(=O)O)C1)c1sccc1C`, the Potency entry (in [1]; in assay [3]; in assay [4]; in assay [8]; with Aromatase (Homo sapiens); in [9]) was “inactive” in each case. Also, the Potency entry in assay [11], in assay [12], in assay [13] and in [15] was “inactive” throughout. Also, the molecule was called inactive in [2], in assay [5], in [7], in assay [10] and in assay [14]. Further, the Potency in [6] was 21.1 µM (active).
`NS(=O)(=O)c1cc(-c2nn[nH]n2)c(NCc2cccs2)cc1Cl`: the Potency result (in assay [1]; in [3]; in assay [4]; in [6]; in [8]; with Aromatase (Homo sapiens)) was “inactive” throughout. In addition, the Potency result in assay [9], in [12], in assay [13] and in assay [17] was “inactive” each time. In addition, the result in [2], in assay [5], in [7], in [10] and in assay [14] was inactive. Also, the Potency in assay [16] was 10.6 µM (active).
With `FC(F)(F)C(Cl)(Cl)Cl`, the Potency result (in [1]; in assay [3]; in assay [4]; in assay [6]; in assay [8]; with Aromatase (Homo sapiens)) was “inactive” each time. Moreover, the Potency result in assay [9], in assay [11], in [18], in [12], in assay [16] and in [13] was “inactive” each time. Besides, the Potency result in [17] and in assay [15] was “inactive” throughout. Moreover, the molecule was classed as inactive in assay [2], in [5], in assay [7], in assay [10] and in assay [14].
On to `CCCCCCCCCC#N`, for which the Potency entry (in [1]; in assay [3]; in [4]; in assay [6]; in assay [8]; with Aromatase (Homo sapiens)) was “inactive” in each case. The Potency result in assay [9], in assay [11], in [18], in [12], in [16] and in [13] was “inactive” throughout. The Potency entry in assay [17] and in assay [15] was “inactive” each time. The molecule was called inactive in assay [2], in [5], in assay [7], in assay [10] and in assay [14].
On to `COc1ccccc1OCC(O)COC(N)=O` (configuration not stated), for which the Potency result (in assay [1]; in assay [3]; in assay [4]; in assay [6]; with Aromatase (Homo sapiens); in assay [9]) was “inactive” throughout. The Potency result in [19], in [11], in assay [18], in assay [12], in [16] and in [13] was “inactive” in each case. Also, the Potency result in assay [17] and in assay [15] was “inactive” in each case. In addition, the call in assay [2], in [5], in assay [7], in assay [10] and in assay [14] was inactive.
With `Cc1c[nH]c(=S)[nH]c1=O`, the Potency result in assay [1], in assay [3], in assay [4], in assay [6], in assay [8] and in assay [19] was “inactive” in each case. Besides, the Potency entry in assay [11], in [18], in [12], in assay [16] and in [13] was “inactive” in each case. In addition, the molecule was called inactive in [2], in [5], in assay [7], in [10] and in assay [14].
As to `COC(=O)c1ccc2cc(C(=O)OC)ccc2c1`, the Potency result (in assay [1]; in [3]; in assay [4]; in assay [6]; in [8]; in the assay with Aromatase (Homo sapiens)) was “inactive” each time. In addition, the Potency entry in [9], in [11], in [18], in assay [12], in [16] and in assay [13] was “inactive” in each case. For the same molecule, the Potency result in assay [15] was “inactive”. For the same molecule, the molecule was classed as inactive in [2], in [5], in assay [7], in assay [10] and in [14].
For `Cc1cc(NS(=O)(=O)c2ccc(N)cc2)nc(C)n1`, the Potency result (in assay [1]; in assay [3]; in assay [4]; in assay [6]; in assay [8]; in the assay with Aromatase (Homo sapiens)) was “inactive” each time. The Potency entry in assay [19], in [11], in assay [18], in assay [12], in assay [16] and in assay [13] was “inactive” throughout. In addition, the Potency result in assay [17] and in assay [15] was “inactive” throughout. For the same molecule, the molecule was classed as inactive in [2], in assay [5], in assay [7], in [10] and in [14].
